Source: PubChem (National Center for Advancing Translational Sciences (NCATS))
AmpC inh detg – AmpC beta-lactamase inhibition with detergent present; P00811; AmpC hydrolysis of nitrocefin, absorbance 480 nm, 0.01% Triton; Potency, µM (top dose mostly 114 µM), actives largely listed as inhibitors; 370,000 compounds, 0.041% hits; AID 485294; further: nearly all actives have a fitted effect of over 25% in size
Target sequence (P00811 whole entry, looked up): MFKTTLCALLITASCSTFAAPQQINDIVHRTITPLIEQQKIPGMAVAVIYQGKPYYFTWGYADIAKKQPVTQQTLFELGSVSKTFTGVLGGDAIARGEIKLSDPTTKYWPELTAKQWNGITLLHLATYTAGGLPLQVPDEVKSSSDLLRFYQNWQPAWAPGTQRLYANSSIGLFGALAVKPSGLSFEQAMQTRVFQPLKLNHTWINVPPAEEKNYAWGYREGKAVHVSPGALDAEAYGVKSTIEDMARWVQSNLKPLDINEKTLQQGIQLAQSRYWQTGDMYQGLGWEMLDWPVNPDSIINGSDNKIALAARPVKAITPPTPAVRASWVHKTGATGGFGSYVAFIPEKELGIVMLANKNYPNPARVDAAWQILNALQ
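20 mM phosphate pH 7.0 + 0.01% (detergent screen) or 0.0001% Triton X-100; 5.3 nM AmpC reagent; cpd preinc 15 min RT; nitrocefin (800 uM stock) to start; A480 q20 s × 4 min; Activity was normalised to no-enzyme and no-compound control wells.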
Lassa entry inh – blocks Lassa virus binding to or entry into cells. Lassa virus pseudotype entry inhibition, cell reporter. Potency, µM (series often up to 37.9 µM), most hits filed as inhibitors. 300,000 compounds, 1.2% hits. AID 540256; calls by dose curve; tested in HEK293 cells; further: nearly all actives have a fitted effect of over 50% in size
MARV entry inh – blocks Marburg virus binding to or entry into cells. Marburg virus pseudotyped entry inhibition, cell reporter. Potency, µM (series often up to 37.8 µM), usual class: inhibitors. 300,000 compounds, 1.8% hits. AID 540276; calls by dose curve; tested in HEK293 cells
AMA1-RON2 inh – inhibitors of Plasmodium falciparum AMA1-RON2 interaction | AID 720542 | Potency, µM (highest dose often 58.2 µM), most hits filed as inhibitors | 360,000 compounds, 0.2% hits | AlphaScreen AMA1-biotinylated RON2 peptide binding; further: nearly all actives have a fitted effect of over 45% in size
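AMA1 (3D7) with his tag at 25 nM final met compounds first, then biotinylated RON2 peptide at 25 nM; detection used donor plus acceptor beads, 10 µg/mL apiece, read by AlphaScreen after 30 min at room temperature.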
AmpC no deterg – AmpC beta-lactamase inhibition without detergent; P00811; AmpC nitrocefin hydrolysis, absorbance 480 nm, 0.0001% Triton; Potency, µM (doses to about 57.1 µM), usual class: inhibitors; 330,000 compounds, 0.52% hits; AID 485341; further: nearly all actives have a fitted effect of over 20% in size
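20 mM phosphate pH 7.0 + 0.01% (detergent screen) or 0.0001% Triton X-100; 5.3 nM AmpC reagent; cpd preinc 15 min RT; nitrocefin (800 uM stock) to start; A480 q20 s × 4 min; Activity was normalised to no-enzyme and no-compound control wells.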
Each line names hits and unclear results; the compound was inactive in the other large screens; ! = not active in a repeat. In the library only some 2.3% were active in any assay of this set; here they are far more common. Unless noted, the call rests on the fitted dose curve; in most records, active means well fitted curve in the direction sought with a large enough effect; inconclusive means small, poorly fitted or top-dose-only effect, or another doubt; inactive means no such curve, though single readings can be large; an effect the other way counts as inactive or inconclusive.

COc1ccc(NS(=O)(=O)c2ccc(N3CCOCC3)c(NC(=O)c3ccccc3Cl)c2)cc1	AmpC inh detg inconclusive, Lassa entry inh 1.6µM, MARV entry inh inconclusive
Cc1onc(-c2ccccc2Cl)c1C(=O)N[C@@H]1C(=O)N2[C@@H]1SC(C)(C)[C@@H]2C(=O)O	AmpC inh detg 0.35µM, AmpC no deterg 0.79µM (no result: Lassa entry inh, MARV entry inh)
CN(C)c1ccc(-n2cccc2/C=C/[N+](=O)[O-])cc1	Lassa entry inh inconclusive, MARV entry inh inconclusive, AMA1-RON2 inh 7.1µM
Cc1cc(C)c(C)c(C(=O)CSc2nnc(-c3ccc4[nH]c(C)c(C)c4c3)o2)c1C	Lassa entry inh inconclusive, MARV entry inh inconclusive
O=C(O)c1ccc(O)c(O)c1	none (no result: Lassa entry inh, MARV entry inh)
CCCCNC(=O)c1ccccc1C(=O)NCCCC	AmpC no deterg 1.1µM
COc1ccc(S(=O)(=O)n2nc(-n3c(C)ccc3C)c3c(F)cccc32)cc1OC	Lassa entry inh inconclusive, MARV entry inh 8.9µM
Cc1onc(-c2ccccc2Cl)c1C(=O)Nc1ccccc1	none
CCOC(=O)Cc1n[nH]c(=O)c2ccccc12	none
Oc1ccc(CN2CCN(c3ccccc3)CC2)c2cccnc12	AmpC inh detg inconclusive, Lassa entry inh inconclusive, MARV entry inh inconclusive
CC(C)C(=O)NC(c1cccc([N+](=O)[O-])c1)c1ccc2cccnc2c1O (stereo not given)	AmpC inh detg inconclusive, Lassa entry inh 7.1µM, MARV entry inh inconclusive
c1ccc(Nc2ccc(Nc3ccccc3)cc2)cc1	AMA1-RON2 inh 16µM (no result: Lassa entry inh, MARV entry inh)
Nc1nc(CN2CCN(c3ccccn3)CC2)nc(Nc2ccc(F)cc2)n1	Lassa entry inh inconclusive, MARV entry inh 2.6µM
CCCCN1C(=O)NC2NC(=O)NC21 (stereo not given)	Lassa entry inh inconclusive, AMA1-RON2 inh 3.5µM
CC(=O)NC1=NN(C(C)=O)C(C)(c2ccco2)S1 (stereo not given)	MARV entry inh 3.2µM
CC(C)(C(=O)O)c1ccc([C@@H](O)CCCN2CCC(C(O)(c3ccccc3)c3ccccc3)CC2)cc1	none (no result: AmpC inh detg, Lassa entry inh, AMA1-RON2 inh, AmpC no deterg)
CN(C)C(CNc1ccc(C(F)(F)F)cc1[N+](=O)[O-])c1ccccc1 (stereo not given)	AMA1-RON2 inh 14µM (no result: Lassa entry inh)
COc1cc(C2CC(=O)N(Cc3ccc(F)cc3)c3ccccc3S2)cc(OC)c1OC (stereo not given)	MARV entry inh inconclusive (no result: Lassa entry inh, AMA1-RON2 inh, AmpC no deterg)
CCC(C)c1ccc(NC(=S)NC2CCN(Cc3ccccc3)CC2)cc1 (stereo not given)	Lassa entry inh inconclusive, MARV entry inh 11µM
N/C(Cc1ccc(Cl)cc1)=N\OC(=O)c1ccc2ccccc2c1	AmpC inh detg inconclusive, Lassa entry inh inconclusive, MARV entry inh 2.8µM
O=C(C1COc2ccccc2O1)N1CCN(c2nc3ccc(F)cc3s2)CC1 (stereo not given)	none (no result: MARV entry inh, AMA1-RON2 inh, AmpC no deterg)
Cc1ccc(S(=O)(=O)c2nnn3c2nc(N2CCN(c4ccccc4F)CC2)c2ccccc23)cc1C	none (no result: MARV entry inh, AMA1-RON2 inh, AmpC no deterg)
O=C1c2cccc3cccc(c23)C(=O)N1CCO	none (no result: AmpC inh detg, Lassa entry inh, MARV entry inh, AmpC no deterg)
COc1ccccc1CNC(=O)C(=O)NCC(c1cccs1)S(=O)(=O)c1ccc(F)cc1 (stereo not given)	Lassa entry inh inconclusive (no result: MARV entry inh, AMA1-RON2 inh, AmpC no deterg)
CC1(C)Cc2c(ccc3ccccc23)C(c2cc3ccccc3oc2=O)=N1	Lassa entry inh 13µM, MARV entry inh 5.8µM
CCn1c(=O)c(=O)[nH]c2cc(C(=O)NC3CCCc4ccccc43)ccc21 (stereo not given)	Lassa entry inh inconclusive, MARV entry inh 21µM
N#C/C(=C\c1cccc([N+](=O)[O-])c1)c1nnc2n1CCCCC2	AmpC inh detg inconclusive, MARV entry inh inconclusive
CCCCCCCOC(=O)C[N+](C)(C)CCOC1CC2CCC1(C)C2(C)C (stereo not given)	Lassa entry inh inconclusive, MARV entry inh 11µM
CCN(Cc1nc(-c2ccc(OC)c(OC)c2)no1)S(=O)(=O)c1ccc(OC)cc1	none (no result: AMA1-RON2 inh, AmpC no deterg)
CCN(CC)S(=O)(=O)c1cc(C(=O)OCC(=O)Nc2ccc(-c3nc4ccc(C)cc4s3)cc2)ccc1F	Lassa entry inh 3.2µM!, MARV entry inh inconclusive, AmpC no deterg inconclusive
COc1ccc(C/C(N)=N/OC(=O)c2ccc(Cl)cc2)cc1	Lassa entry inh inconclusive
Cc1ccccc1NCC(=O)N/N=C/c1c(C)c(C(=O)c2ccc(Cl)cc2)n2ccccc12	Lassa entry inh inconclusive, MARV entry inh inconclusive, AmpC no deterg inconclusive
Fc1ccc(COc2ccc(Br)cc2CNCC2CCCO2)cc1 (stereo not given)	AmpC inh detg inconclusive, Lassa entry inh inconclusive, MARV entry inh 4µM
Oc1ccc(CN2CCC(Cc3ccccc3)CC2)c2cccnc12	Lassa entry inh 2.8µM, MARV entry inh inconclusive
N=C1Sc2ccccc2C2=NCCCN12	MARV entry inh 1.6µM (no result: AmpC inh detg, Lassa entry inh, AMA1-RON2 inh, AmpC no deterg)
